Source: PubChem (National Center for Advancing Translational Sciences (NCATS))
Six1-Eya2 blk – inhibitors of human Six1/Eya2 interaction; AlphaScreen GST-Six1/His-Eya2 binding, biochemical; stronger effect = lower value; actives 0.56% (n = 360,000); activity change, % (concentration not given with the values); Q15475+O00167; AID 651725; in the data active means activity change below about -65%; inconclusive means mostly about -30% to -63%; further: on the % scale 0 is the no-effect control and ±100 the full control effect
Target sequence (O00167 whole entry, looked up): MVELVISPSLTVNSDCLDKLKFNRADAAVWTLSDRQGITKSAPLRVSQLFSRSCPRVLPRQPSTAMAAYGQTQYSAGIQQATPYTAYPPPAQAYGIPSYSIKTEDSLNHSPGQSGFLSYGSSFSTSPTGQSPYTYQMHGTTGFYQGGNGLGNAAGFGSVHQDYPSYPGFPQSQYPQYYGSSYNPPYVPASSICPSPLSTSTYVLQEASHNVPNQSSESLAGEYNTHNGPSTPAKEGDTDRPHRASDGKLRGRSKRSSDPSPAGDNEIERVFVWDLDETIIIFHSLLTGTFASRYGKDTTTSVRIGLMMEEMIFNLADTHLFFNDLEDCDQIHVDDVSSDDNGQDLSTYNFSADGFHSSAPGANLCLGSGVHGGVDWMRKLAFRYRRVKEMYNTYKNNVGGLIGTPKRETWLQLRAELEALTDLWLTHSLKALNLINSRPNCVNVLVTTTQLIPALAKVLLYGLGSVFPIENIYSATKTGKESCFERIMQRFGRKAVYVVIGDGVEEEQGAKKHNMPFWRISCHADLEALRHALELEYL
Target sequence (Q15475 whole entry, looked up): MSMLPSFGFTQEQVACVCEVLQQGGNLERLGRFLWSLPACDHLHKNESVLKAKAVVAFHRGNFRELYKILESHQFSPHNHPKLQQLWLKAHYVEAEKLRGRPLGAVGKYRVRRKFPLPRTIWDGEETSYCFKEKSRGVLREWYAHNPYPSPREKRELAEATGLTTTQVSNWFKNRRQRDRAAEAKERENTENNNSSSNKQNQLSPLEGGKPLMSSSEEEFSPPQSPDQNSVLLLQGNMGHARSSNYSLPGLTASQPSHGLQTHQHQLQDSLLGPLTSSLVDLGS
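AlphaScreen luminescence read after one hour at 37 °C in darkness. Pin-transferred compounds met GST-Six1 and His-Eya2 protein (5X stock 250 nM/500 nM) plus glutathione donor and Ni-chelate acceptor beads (5X, 50 ug/mL).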
ATXN2 expr inh – inhibitors of ATXN2 expression. AID 1745845. Potency, µM (titrated, usually from 57 µM), inactives show top-dose activity change, negative = inhibition, usual class: inhibitors. HEK-293 ATXN2-luciferase reporter, luminescence, 24 h. actives 0.72% (n = 360,000); further: potency means the concentration at half of the fitted maximal effect; on the % scale 0 is the no-effect control and ±100 the full control effect; nearly all actives have a fitted effect of over 55% in size
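ATXN2-luciferase reporter cells (luciferase flanked by upstream and downstream ATXN2 gene portions) were treated 24 h at 37 °C with compounds at up to 57 uM. SteadyGlo luminescence gave expression; GF-AFC fluorescence gave viability.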
TGFb SMAD3 inh – blocks TGF-b signaling; Potency, µM (top dose mostly 46.1 µM), inactives show at the top dose activity, negative = inhibition, hits mostly inhibitors; HepG2 CAGA-GFP TGF-b/SMAD3 reporter, GFP fluorescence, 18 h; TGF-beta stimulated, 500 pg/mL final; actives 1.2% (n = 410,000); AID 588855; further: potency means the concentration at half of the fitted maximal effect; on the % scale 0 is the no-effect control and ±100 the full control effect; nearly all actives have a fitted effect of over 65% in size
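Smad-responsive CAGA-GFP expression was quantified in HEPG2 cells exposed to compounds and 500 pg/mL final TGF-beta for 18 h at 37 degrees C; unstimulated wells defined full inhibition.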
HepG2 tox-1 – HepG2 cytotoxicity, counter-screen for TGF-b inhibitors; HepG2 CAGA-GFP viability, ATP luminescence, 18 h; actives 0.76% (n = 410,000); AID 588856; Potency, µM (highest dose often 46.1 µM), inactives show at the highest dose activity change, negative = cytotoxicity, usual class: cytotoxic; further: potency means the concentration at half of the fitted maximal effect
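HepG2 CAGA-GFP cells (1000/well, DMEM with 1% FBS) received compound, then TGF-beta at 500 pg/mL final, and were incubated 18 hours at 37 degrees C. Viability was read by CellTiter-Glo luminescence. Media-only wells were set as complete cell-killing and DMSO as no toxicity.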
CtBP-E1A inh – inhibitors of CtBP/E1A interaction; AlphaScreen GST-E1A/His-CtBP binding, 1536-well; stronger effect = lower value; activity change, % (no concentration beside the values); actives 0.49% (n = 340,000); AID 651724; in the data active means activity change below about -65%; inconclusive means mostly about -30% to -63%; further: on the % scale 0 is the no-effect control and ±100 the full control effect
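Steps: dispense buffer (Tris pH 8.0, NaCl 300 mM, TCEP 1 mM, BSA, Tween 20); add 5X protein mix (GST-E1A, His-CtBP, 125 nM each); pin 23 nL compound; 2 h at 37 °C, dark; add 5X beads (50 ug/mL); 1 h; read.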
ATXN viability – reduces viability in counter-screen for ATXN expression inhibitors. actives 0.49% (n = 400,000). S2 cells (HEK-293 line with an ATXN2-luciferase reporter) viability, CellTiter-Fluor protease fluorescence, 24 h. Potency, µM (top dose mostly 56.7 µM), actives largely listed as cytotoxic; further: potency means the concentration at half of the fitted maximal effect; nearly all actives have a fitted effect of over 40% in size
TGFb CAGA inh – confirmation of TGF-b signaling inhibitors in HepG2 reporter cells. HepG2 CAGA-GFP TGF-b reporter, GFP fluorescence, 18 h; cells stimulated with TGF-beta, 500 pg/mL. actives 63% (n = 1,600). shares compounds with TGFb SMAD3 inh. Potency, µM (titrated, usually from 46.1 µM), inactives show at the top dose activity, negative = inhibition, actives largely listed as inhibitors; further: potency means the concentration at half of the fitted maximal effect; on the % scale 0 is the no-effect control and ±100 the full control effect; nearly all actives have a fitted effect of over 65% in size
HepG2 tox-2 – HepG2 cytotoxicity, TGF-b inhibitor counterscreen; shares compounds with TGFb SMAD3 inh; HepG2 CAGA-GFP viability, ATP luminescence, 18 h; cells stimulated with TGF-beta, 500 pg/mL; Potency, µM (titrated, usually from 46.1 µM), for inactives: at the top dose activity, negative = cytotoxicity, hits mostly inhibitors; actives 27% (n = 1,600); AID 720535; further: potency means the concentration at half of the fitted maximal effect; on the % scale 0 is the no-effect control and ±100 the full control effect; nearly all actives have a fitted effect of over 70% in size
CCL64 TGFb inh – orthogonal confirmation of TGF-b inhibitors in CCL64 cells | shares compounds with TGFb SMAD3 inh | CCL64 CAGA-GFP reporter, TGF-b stimulated, GFP fluorescence, 18 h | Potency, µM (doses to about 46.1 µM), for inactives: top-dose activity, negative = inhibition, hits mostly inhibitors | actives 41% (n = 1,600) | AID 720536; further: potency means the concentration at half of the fitted maximal effect; nearly all actives have a fitted effect of over 65% in size
COP TGFb inh – TGF-b inhibition validated with COP promoter | AID 720537 | Potency, µM (titrated, usually from 46.1 µM), for the others: at the highest dose activity, negative = inhibition, most hits filed as inhibitors | actives 3% (n = 1,600) | shares compounds with TGFb SMAD3 inh | HepG2 COP-GFP TGF-b reporter, GFP fluorescence, 18 h; cells stimulated by added recombinant TGF-beta; further: potency means the concentration at half of the fitted maximal effect; nearly all actives have a fitted effect of over 70% in size
Starred values were filed as active, the others as inactive; ! = not confirmed by another sample. Sampled rows, rich in hits. Any-hit rate of the full collection: about 2.8%. Unless noted, the call rests on the fitted dose curve; in most records, active means well fitted curve in the direction sought with a large enough effect; inconclusive means small, poorly fitted or top-dose-only effect, or another doubt; inactive means no such curve, though single readings can be large; an effect the other way counts as inactive or inconclusive.

Screening CCCC[C@H]1COCCS(=O)(=O)N1Cc1ccc(Br)cc1 returned Six1-Eya2 blk 2.2, ATXN2 expr inh -17.5%, TGFb SMAD3 inh 10µM*!, HepG2 tox-1 0.3%, CtBP-E1A inh 10.2, ATXN viability inactive, TGFb CAGA inh inconclusive, HepG2 tox-2 -17.1%, CCL64 TGFb inh inconclusive and COP TGFb inh 15.9%.
`C=CC[C@H](CC(=O)N(CCO)Cc1ccccc1)C(=O)N[C@H](COC(=O)[C@@H](CC=C)Cc1ccc(F)cc1)Cc1c[nH]c2ccccc12` gave Six1-Eya2 blk -8.7, ATXN2 expr inh inconclusive, TGFb SMAD3 inh 12.6µM*, HepG2 tox-1 -23.3%, CtBP-E1A inh -2.1, ATXN viability inconclusive, TGFb CAGA inh 16.4µM*, HepG2 tox-2 -22.6%, CCL64 TGFb inh inconclusive and COP TGFb inh 13.2%.
`COc1ccc(C(=O)NCCN2Cc3ccccc3OC(c3ccsc3)C2)c(OC)n1` (stereo not drawn) gave ATXN viability inactive.
Screening Cc1sc2ncnc(N3CCC(C(=O)N(C)CC(=O)Nc4ccc(Cl)c(C(F)(F)F)c4)CC3)c2c1C returned Six1-Eya2 blk -5.0, ATXN2 expr inh inconclusive, TGFb SMAD3 inh 11.2µM*, HepG2 tox-1 -7.8%, CtBP-E1A inh -9.1, ATXN viability inconclusive, TGFb CAGA inh 5.17µM*, HepG2 tox-2 inconclusive, CCL64 TGFb inh 9.2µM* and COP TGFb inh 59.4%.
`COc1cc(C2(c3ccc(O)c(OC)c3)C(=O)N(C)c3ccc(Br)cc32)ccc1O` gave Six1-Eya2 blk 0.9, ATXN2 expr inh -21.3%, TGFb SMAD3 inh inconclusive, HepG2 tox-1 -18.9%, CtBP-E1A inh -2.4 and ATXN viability inconclusive.
`COc1ccc(/C=C/c2nccc3ccccc23)cc1OC` gave TGFb SMAD3 inh inconclusive and HepG2 tox-1 -25.4%.
`O=C(Nc1ccccc1)[C@@H]1CC=C[C@@H]2CCN(Cc3ccc(Cl)c(Cl)c3)C(=O)[C@@H]21` gave Six1-Eya2 blk -12.6, ATXN2 expr inh -24.2%, TGFb SMAD3 inh 12.6µM*, HepG2 tox-1 -17.5%, ATXN viability inconclusive, TGFb CAGA inh 20.6µM*, HepG2 tox-2 inconclusive, CCL64 TGFb inh inconclusive and COP TGFb inh 47.5%.
`OCC1OC(n2cnc3c(NCc4ccco4)ncnc32)C(O)C1O` (stereo not drawn) gave Six1-Eya2 blk -0.8, ATXN2 expr inh inconclusive, TGFb SMAD3 inh 5.01µM*, HepG2 tox-1 -88.2%, CtBP-E1A inh 8.7, ATXN viability inconclusive, TGFb CAGA inh 5.8µM*, HepG2 tox-2 18.4µM*, CCL64 TGFb inh 11.6µM* and COP TGFb inh 32.9%.
Screening Cc1ccc(NC(=O)C(C)c2ccc(-c3ccccc3)c(F)c2)cc1 (stereo not drawn) returned Six1-Eya2 blk 15.9, ATXN2 expr inh -25.8%, TGFb SMAD3 inh 10µM*, HepG2 tox-1 -32.9%, CtBP-E1A inh 6.3, ATXN viability inactive, TGFb CAGA inh -10.1%, HepG2 tox-2 -13.5%, CCL64 TGFb inh 0.3% and COP TGFb inh -1.8%.
`CC[C@]12c3[nH]c4cc(-c5ccco5)ccc4c3CCN1C(=O)[C@@H](CC(=O)NCC13CC4CC(CC(C4)C1)C3)C[C@@H]2C(=O)N1CCN(C(=O)c2ccco2)CC1` gave Six1-Eya2 blk -3.0, ATXN2 expr inh inconclusive, TGFb SMAD3 inh 12.6µM*, HepG2 tox-1 -0.2%, CtBP-E1A inh 8.9, ATXN viability inconclusive, TGFb CAGA inh inconclusive, HepG2 tox-2 -20.3%, CCL64 TGFb inh inconclusive and COP TGFb inh 27.8%.
Screening CC(C)C[C@H](NC(=O)c1nc[nH]c1C(=O)N[C@@H](CCCCNC(=O)OC(C)(C)C)C(=O)OC(C)(C)C)C(=O)OC(C)(C)C returned Six1-Eya2 blk 5.7, ATXN2 expr inh -26.8%, TGFb SMAD3 inh 17.8µM*, HepG2 tox-1 -10.5%, CtBP-E1A inh -20.0, ATXN viability inconclusive, TGFb CAGA inh 8.2µM*, HepG2 tox-2 -19.9%, CCL64 TGFb inh 20.6µM* and COP TGFb inh 11.6%.
Cc1ccc(N2CCN(C(=O)c3ccccc3)CC2)c(C)c1 was read as Six1-Eya2 blk 2.6, ATXN2 expr inh -25.5%, TGFb SMAD3 inh 10µM*, HepG2 tox-1 -31.3%, CtBP-E1A inh 0.3, ATXN viability inactive, TGFb CAGA inh inconclusive, HepG2 tox-2 6.6%, CCL64 TGFb inh 18.4µM* and COP TGFb inh 14.8%.
For CCS(=O)(=O)n1nc(-c2ccco2)nc1NCc1ccc(C(C)C)cc1 the results were ATXN2 expr inh 3.6%, TGFb SMAD3 inh inconclusive, HepG2 tox-1 -5.5% and ATXN viability inactive.
